Rows were chosen to be rich in hits. Some 2.4% of all compounds tested hit in one or more screens of this group.
POLI inh: DNA polymerase iota (human) inhibition; Potency, µM (doses to about 115 µM), for inactives: at the highest dose activity, negative = inhibition, hits mostly inhibitors; Pol iota fluorescent replication assay, 10 min; Q9UNA4; 390,000 compounds, 1% hits
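Pol iota at 10 nM preincubated 15 min with compounds at room temperature; reaction started with fluorescent substrate, 50 nM final. Fluorescence read kinetically at 0 and 10 min; buffer-only wells as negative control.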
POLB inh: inhibitors of human DNA polymerase beta | 340,000 compounds, 1.3% hits | Pol beta primer extension/strand displacement, fluorescence kinetic | Potency, µM (titrated, usually from 114 µM), for inactives: at the top dose activity change, negative = inhibition, actives largely listed as inhibitors | P06746; note: % is set by controls: 0 for no effect and ±100 for the full control effect
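10 nM enzyme + cpd, 15 min RT; start with substrate 50 nM final; read 0 min and after 10 min RT. Corrected, normalized data; 4-parameter Hill curve fit.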
Pol kappa inh: blocks human DNA polymerase kappa activity | Q9UBT6 | purified Pol kappa, fluorescent DNA synthesis assay, 10 min | Potency, µM (series often up to 107 µM), inactives show at the top dose activity, negative = inhibition, actives largely listed as inhibitors | 400,000 compounds, 0.53% hits | AID 588579; note: % is set by controls: 0 for no effect and ±100 for the full control effect
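10 nM Pol kappa preincubated 15 min at room temperature with compounds, then reaction started with substrate at 50 nM final. Fluorescence read kinetically at 0 and 10 min; buffer-only wells served as negative control.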
FEN1 inhibitor: blocks human flap endonuclease 1 | 390,000 compounds, 0.35% hits | AID 588795 | Recombinant FEN1 flap cleavage, fluorescence, 15 min | Potency, µM (doses to about 114 µM), without a hit: at the highest dose activity change, negative = inhibition, actives largely listed as inhibitors | P39748; note: % is set by controls: 0 for no effect and ±100 for the full control effect; nearly all actives have a fitted effect of over 65% in size
Target sequence (P39748 whole entry, looked up): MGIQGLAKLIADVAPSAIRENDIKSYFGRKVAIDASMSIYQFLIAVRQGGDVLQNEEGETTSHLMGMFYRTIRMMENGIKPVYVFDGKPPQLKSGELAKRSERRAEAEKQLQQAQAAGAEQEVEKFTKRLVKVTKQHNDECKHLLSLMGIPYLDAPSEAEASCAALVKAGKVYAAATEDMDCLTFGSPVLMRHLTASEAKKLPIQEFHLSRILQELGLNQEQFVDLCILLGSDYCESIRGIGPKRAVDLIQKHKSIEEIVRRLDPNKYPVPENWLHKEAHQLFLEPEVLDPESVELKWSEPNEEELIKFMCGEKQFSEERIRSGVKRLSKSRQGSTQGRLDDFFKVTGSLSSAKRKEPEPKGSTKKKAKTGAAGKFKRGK
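Reaction started by adding substrate (50 nM final) to 10 nM enzyme after 15 min room-temperature compound preincubation. Reads at 0 and 15 min, with data normalized and fitted to a four-parameter Hill equation.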
WRN inhibitor: blocks human WRN helicase; Potency, µM (series often up to 114 µM), for inactives: at the top dose activity change, negative = inhibition, most hits filed as inhibitors; WRN helicase unwinding, fluorescent forked duplex, kinetic; Q14191; 360,000 compounds, 0.46% hits; note: % is set by controls: 0 for no effect and ±100 for the full control effect; nearly all actives have a fitted effect of over 55% in size
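Fluorescence dequenching readout, ex 525 nm/em 598 nm, kinetic mode: forked duplex DNA (100 nM final) with adjacent fluorophore and quencher unwound by WRN (20 nM final) with 2 mM ATP. Compound preincubation 15 min, room temperature.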
Pol eta inh: inhibitors of human DNA polymerase eta; 390,000 compounds, 1.2% hits; Potency, µM (doses to about 114 µM), without a hit: top-dose activity change, negative = inhibition, hits mostly inhibitors; Q9Y253; recombinant Pol eta, fluorescent DNA replication assay; AID 588591; note: % is set by controls: 0 for no effect and ±100 for the full control effect
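Pol eta (10 nM) was preincubated with compounds for 15 min at room temperature, after which fluorescent replication substrate (50 nM final) was added to start the reaction. Fluorescence was read kinetically at 0 and 10 min.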
The depositor's hits bear a star; [ ] = dose if it differs, or a comment. Calls come from the whole dose curve; as a rule, active = well fitted curve in the direction sought with a large enough effect; inconclusive = small, poorly fitted or top-dose-only effect, or another doubt; inactive = no such curve, though single readings can be large; an effect the other way counts as inactive or inconclusive. Potency is the fitted concentration of half-maximal effect.

Screening CN(C)S(=O)(=O)N1CCC(Oc2cccc(C(=O)N3CCCCCC3)c2)CC1 returned POLI inh 9%, POLB inh -8%, Pol kappa inh -6%, FEN1 inhibitor 11%, WRN inhibitor -19% and Pol eta inh -10%.
For N#C/C(=C\c1ccc(-c2ccc(C(=O)O)cc2)o1)C(=O)NCC1CCCO1 (configuration not stated) the results were POLI inh inconclusive, POLB inh 16µM*, Pol kappa inh inconclusive, FEN1 inhibitor -15%, WRN inhibitor -14% and Pol eta inh 13µM*.
`Cc1cccc(N2C(=O)CSC2c2cccnc2)c1` (configuration not stated) gave POLI inh 1%, POLB inh 100µM*, Pol kappa inh -9%, FEN1 inhibitor 1%, WRN inhibitor -14% and Pol eta inh 0%.
CC1=C(C)C(=O)N(c2ccccn2)C1=O was read as POLI inh 9%, POLB inh 9%, Pol kappa inh -1%, FEN1 inhibitor 8%, WRN inhibitor 0% and Pol eta inh -13%.
CCOc1cc(CNc2ccc(O)cc2)cc(Cl)c1OCc1ccccc1 was read as POLI inh 25µM*, POLB inh -29%, Pol kappa inh -25%, FEN1 inhibitor -23% and Pol eta inh -12%.
Screening CS(=O)(=O)c1ccc(C(=O)OCC(=O)Nc2cc(C(F)(F)F)ccc2Cl)cc1[N+](=O)[O-] returned POLI inh -13%, Pol kappa inh -25% and FEN1 inhibitor -7%.
For O=C(NCc1ccco1)c1ccc(-c2csnn2)cc1 the results were POLI inh inconclusive, POLB inh 10µM*, Pol kappa inh -8%, FEN1 inhibitor -8%, WRN inhibitor 5% and Pol eta inh -7%.
Screening N#CC1C=Cc2c(ccc3ccccc23)N1C(=O)c1ccccc1 (configuration not stated) returned POLI inh 16%, Pol kappa inh -12%, FEN1 inhibitor -25%, WRN inhibitor -1% and Pol eta inh -13%.
For Cc1cccc(NC(=O)CSc2nnc(-c3ccco3)c(-c3ccco3)n2)c1C the results were POLI inh 2µM*, POLB inh 22µM*, Pol kappa inh 32µM*, FEN1 inhibitor inconclusive, WRN inhibitor 32µM* and Pol eta inh 13µM*.
O=c1[nH]c2ccc(S(=O)(=O)N3CCN(c4ccccc4)CC3)cc2[nH]c1=O was read as POLI inh 40µM*, POLB inh 45µM*, Pol kappa inh inconclusive, FEN1 inhibitor 56µM*, WRN inhibitor inconclusive and Pol eta inh 79µM*.
O=C(O)C1CSC(c2ccco2)N1 (configuration not stated) was read as POLI inh inconclusive, POLB inh 8.9µM*, Pol kappa inh 18µM*, FEN1 inhibitor inconclusive, WRN inhibitor 14µM* and Pol eta inh 10µM*.
O=C(O)CCC(=O)N1CCc2cc(S(=O)(=O)N3CCCCC3)ccc21 was read as POLI inh 9%, POLB inh 35%, Pol kappa inh -11%, FEN1 inhibitor -13%, WRN inhibitor 1% and Pol eta inh -7%.
`CC(=O)Nc1ccc(NC(=O)c2cc([N+](=O)[O-])cc([N+](=O)[O-])c2)cc1` gave POLI inh 22%, POLB inh 3%, Pol kappa inh -17%, FEN1 inhibitor -17%, WRN inhibitor 2% and Pol eta inh -17%.
For Cc1ccc2ccc3c(c2n1)NS(=O)(=O)c1ccc(C(F)(F)F)cc1-3 the results were POLI inh inconclusive, Pol kappa inh -13% and FEN1 inhibitor -24%.
`O=C(O)c1ccc2c(c1)C1C=CCC1C(c1ccncc1)N2` (configuration not stated) gave POLI inh 50%, POLB inh inconclusive, Pol kappa inh -31%, FEN1 inhibitor 13%, WRN inhibitor 5% and Pol eta inh inconclusive.
O=C1CC(c2ccco2)CC(O)=C1C=Nc1ccc(Br)cc1 (configuration not stated) was read as POLI inh inconclusive, POLB inh inconclusive, Pol kappa inh inconclusive, FEN1 inhibitor -5%, WRN inhibitor -22% and Pol eta inh inconclusive.
For COc1ccc(CCNC(=O)c2nnn(CC(=O)Nc3ccccc3C)c2N)cc1OC the results were POLI inh inconclusive, POLB inh 20µM*, Pol kappa inh -11%, FEN1 inhibitor -21%, WRN inhibitor -8% and Pol eta inh inconclusive.
`NC(=O)[C@@H]1CCNc2c(I)cc([N+](=O)[O-])cc2C(=O)N[C@@H](CCC(=O)O)C(=O)N[C@@H](CO)C(=O)N1` gave POLI inh inconclusive, POLB inh -7%, Pol kappa inh inconclusive, FEN1 inhibitor -2%, WRN inhibitor -15%[57.1 µM] and Pol eta inh 22µM*.
Screening COc1ccc(-n2nc(C(=O)Nc3ccc(Cl)cn3)c3c4ccccc4n(C)c3c2=O)cc1 returned POLI inh 28%, POLB inh inconclusive, Pol kappa inh -10% and FEN1 inhibitor -4%.
For COc1ccccc1-c1noc(-c2ccc(NCCc3ccccc3)c([N+](=O)[O-])c2)n1 the results were POLI inh 10%, POLB inh 0%, Pol kappa inh -14%, FEN1 inhibitor -8% and Pol eta inh -1%.
CC(C)[C@H](NC(=O)OCc1ccccc1)C(=O)OCC(=O)NCc1ccco1 was read as POLI inh 16µM*, Pol kappa inh -25%, FEN1 inhibitor 18%, WRN inhibitor -28% and Pol eta inh 50µM*.
For O=C1c2oc3ccccc3c(=O)c2C(c2ccc(Br)cc2)N1c1ccccn1 (configuration not stated) the results were POLI inh 4%, POLB inh 6%, Pol kappa inh 1%[60.1 µM], FEN1 inhibitor -10% and Pol eta inh -2%.
For CN(C)CCCN(C(=O)c1ccc(S(=O)(=O)N(C)C2CCCCC2)cc1)c1nc2ccc(F)cc2s1 the results were POLI inh 8%, POLB inh 4%, Pol kappa inh -10%, FEN1 inhibitor inconclusive, WRN inhibitor 1% and Pol eta inh -16%.
Screening Cc1ccc(N=Nc2ccc(N)cc2C)c(S(N)(=O)=O)c1 returned POLI inh 94%, POLB inh inconclusive, Pol kappa inh 0%, FEN1 inhibitor -4%, WRN inhibitor -6% and Pol eta inh inconclusive.
Screening CN(Cc1ccc(Cl)c(Cl)c1)C(=O)C1CC(=O)N(c2ccc3c(c2)OCCO3)C1 (configuration not stated) returned WRN inhibitor -8% and Pol eta inh -13%.
O=C(O)/C(=C\c1ccco1)NC(=O)c1ccc(Br)o1 was read as POLI inh inconclusive, Pol kappa inh -29%, FEN1 inhibitor -8%, WRN inhibitor -16%[11.6 µM] and Pol eta inh 20µM*.
